{
  "source": "PubChem BioAssay AID2718",
  "about": "(Broad Institute, 2010)",
  "note": "The campaign covered roughly 320,000 compounds. About 480 (0.15%) were called active. Roughly 1% stayed inconclusive and do not appear here. No stated cut-off is given here; in the data, active means inhibition above about 26% (passing the limit was not always enough); inconclusive means no clear call, values can overlap the other calls. Shown is part of a subset that was picked to be rich in actives.",
  "data": [
    {"molecular_target": "Histone deacetylase 3 (Homo sapiens) (UniProt O15379)", "sequence (O15379 whole entry, looked up)": "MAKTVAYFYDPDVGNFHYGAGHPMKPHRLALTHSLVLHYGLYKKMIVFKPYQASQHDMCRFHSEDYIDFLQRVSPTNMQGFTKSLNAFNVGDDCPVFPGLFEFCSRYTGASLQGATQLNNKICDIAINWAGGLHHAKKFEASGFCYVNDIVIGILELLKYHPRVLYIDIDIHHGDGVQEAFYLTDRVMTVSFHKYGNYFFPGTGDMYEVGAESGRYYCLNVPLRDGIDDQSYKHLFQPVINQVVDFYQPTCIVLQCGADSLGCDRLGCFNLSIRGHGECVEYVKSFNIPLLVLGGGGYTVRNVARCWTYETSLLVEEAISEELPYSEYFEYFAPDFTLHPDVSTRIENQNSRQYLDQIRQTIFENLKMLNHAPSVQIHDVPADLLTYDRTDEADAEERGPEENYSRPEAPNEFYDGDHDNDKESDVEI", "assay": "inhibition of human HDAC3 enzyme activity – biochemical, fluorescence, cell-free homogeneous, primary screen (AID 2718)", "conditions": "recombinant HDAC3, fluorogenic peptide/trypsin coupled, at 8.3 µM, stronger effect = higher value", "values": [
      {"smiles": "CCCCCCCCCCOC(=O)Cn1c(COc2cccc(OC)c2)[n+](C)c2ccccc21", "inhibition": "17.1% (inactive)"},
      {"smiles": "COc1ccc(C(=O)OCc2cc(=O)n3ccsc3n2)cc1F", "inhibition": "0.474% (inactive)"},
      {"smiles": "CC(=O)Nc1ccc(S(=O)(=O)NCCC(=O)N2CCN(c3ccccc3Cl)CC2)cc1", "inhibition": "-4.42% (inactive)"},
      {"smiles": "COc1cc(NC(=O)COC(=O)c2cc(S(=O)(=O)N3CCOCC3)ccc2F)cc(OC)c1", "inhibition": "-6.13% (inactive)"},
      {"smiles": "Cn1c(N)c(C(=O)COC(=O)c2ccc3ccccc3c2)c(=O)n(C)c1=O", "inhibition": "-3.95% (inactive)"},
      {"smiles": "Nn1c(SCC(=O)NC2CCCc3ccccc32)nnc1C1CC1", "note": "(centres undefined)", "inhibition": "2.63% (inactive)"},
      {"smiles": "Cc1ccc(S(=O)(=O)NCCNC(C)c2ccc(Br)cc2)cc1", "note": "(centres undefined)", "inhibition": "6.4% (inactive)"},
      {"smiles": "COc1ccc(CCNC(=O)CN2C(=O)COc3ccc(S(=O)(=O)N4CCCC4)cc32)cc1OC", "inhibition": "-4.05% (inactive)"},
      {"smiles": "CN(C)C(=O)c1cccn(Cc2cccc(C(F)(F)F)c2)c1=O", "inhibition": "0.89% (inactive)"},
      {"smiles": "Cc1c(CCO)c(=O)[nH]n1C(=O)c1c(F)cccc1F", "inhibition": "-6.64% (inactive)"},
      {"smiles": "COc1ccc(C(=O)n2nc(C)c(Br)c2C)cc1OC", "inhibition": "38.4% (active)"},
      {"smiles": "CCCn1c(=O)c2c(C(F)(F)F)cc(-c3cccs3)nc2n(CCC)c1=O", "inhibition": "1.67% (inactive)"},
      {"smiles": "O=C(COC(=O)c1cccc(Cl)c1)NC(=O)NCc1ccccc1", "inhibition": "1.01% (inactive)"},
      {"smiles": "O=C(Nc1ncccc1O)c1ccc(S(=O)(=O)N2CCCC2)cc1", "inhibition": "72.1% (active)"},
      {"smiles": "CCOC(=O)c1nn(-c2ccccc2F)c2nc(Nc3ccccc3)cc(=O)n12", "inhibition": "4.54% (inactive)"},
      {"smiles": "COc1ccc(C(=O)COC(=O)C(O)c2ccccc2)c(OC)c1", "note": "(centres undefined)", "inhibition": "8.77% (inactive)"},
      {"smiles": "C=C(C)COc1ccc(-c2ncncc2-c2ccc(OC)cc2)c(O)c1", "inhibition": "4.53% (inactive)"},
      {"smiles": "COc1ccc(S(=O)(=O)N(C)C[C@H]2Oc3c(NC(=O)Nc4ccc5c(c4)OCO5)cccc3C(=O)N([C@H](C)CO)C[C@@H]2C)cc1", "inhibition": "0.282% (inactive)"},
      {"smiles": "O=C1N(c2ccccc2)C(=Nc2ccccc2)SC12CC2", "inhibition": "1.18% (inactive)"},
      {"smiles": "Cc1ccc(NS(=O)(=O)c2ccc(C(=O)NCCCN3CCOCC3)cc2)cc1", "inhibition": "-2.45% (inactive)"},
      {"smiles": "C=CC[C@@H](CC(=O)N[C@@H](CO)Cc1ccccc1)C(=O)NCCOC(=O)[C@@H](CC=C)CC(=O)OC(C)(C)C", "inhibition": "0.71% (inactive)"},
      {"smiles": "O=C(COc1ccc([N+](=O)[O-])cc1)Nc1ccc(N2CCCC2)cc1", "inhibition": "54.5% (active)"},
      {"smiles": "CCOc1ccc(N2C(=O)CC(N(O)c3ccccc3)C2=O)cc1", "note": "(centres undefined)", "inhibition": "-2.22% (inactive)"},
      {"smiles": "O=C1CCCC(O)=C1N=Nc1ccc2ncsc2c1", "inhibition": "-0.0778% (inactive)"},
      {"smiles": "O=C(Nc1ccc(Br)cn1)C1CCN(S(=O)(=O)c2cccs2)CC1", "inhibition": "-1.41% (inactive)"},
      {"smiles": "Cc1ccc(C)c(S(=O)(=O)N2CCN(c3ncnc4sccc34)CC2)c1", "inhibition": "8.6% (inactive)"},
      {"smiles": "O=C1N[C@@H](c2ccccc2)COC(=O)[C@H](Cc2ccc(F)cc2)C/C=C\\C[C@@H]1CC(=O)N(CCO)Cc1ccccc1", "inhibition": "8.45% (inactive)"},
      {"smiles": "C[C@H]1COC(=O)[C@H](CC(=O)OC(C)(C)C)C/C=C\\C[C@@H](CC(=O)N[C@H](CO)Cc2ccccc2)C(=O)N1", "inhibition": "-4.05% (inactive)"},
      {"smiles": "CCCCCCC(=O)N(O)C1CC(=O)N(c2ccccc2)C1=O", "note": "(centres undefined)", "inhibition": "78.3% (active)"},
      {"smiles": "C=CC[C@H](CC(=O)N(CCO)Cc1ccccc1)C(=O)N[C@@H](COC(=O)[C@@H](CC=C)Cc1ccc(F)cc1)Cc1ccccc1", "inhibition": "40.9% (active)"},
      {"smiles": "Nn1c(SCC(=O)Nc2ccc3c(c2)CCC3)nnc1C1CC1", "inhibition": "1.79% (inactive)"},
      {"smiles": "Cc1cc(NC(=O)CSc2nnc(-c3ccco3)n2N)no1", "inhibition": "2.85% (inactive)"},
      {"smiles": "COc1ccc2nc3n(c(=O)c2c1)-c1ccc(Cl)cc1C(=O)NC3Cc1ccccc1", "note": "(centres undefined)", "inhibition": "-1.2% (inactive)"},
      {"smiles": "O=C(COc1ccc(F)cc1Br)NCC1COc2ccccc2O1", "note": "(centres undefined)", "inhibition": "-3.53% (inactive)"},
      {"smiles": "C=CCC[C@H](Cc1ccc(F)cc1)C(=O)OC[C@@H](Cc1c[nH]c2ccccc12)NC(=O)[C@H](CC=C)CC(=O)N[C@H](CO)Cc1ccccc1", "inhibition": "6.12% (inactive)"},
      {"smiles": "C=CC[C@@H](CC(=O)NCCO)C(=O)N[C@H](C)COC(=O)[C@@H](CC=C)CC(=O)OC(C)(C)C", "inhibition": "-0.677% (inactive)"},
      {"smiles": "CNC(=O)NC(=O)C(OC(=O)c1cccc(S(=O)(=O)N2CCCCC2)c1)c1ccccc1", "note": "(centres undefined)", "inhibition": "30.1% (active)"},
      {"smiles": "CCOC(=O)C1Cn2c(nc3c(c2=O)C(C)(CC)Cc2ccccc2-3)S1", "note": "(centres undefined)", "inhibition": "-2.26% (inactive)"},
      {"smiles": "CCOC(=O)c1ccc(N2C(=O)CC(N(C)Cc3ccccc3)C2=O)cc1", "note": "(centres undefined)", "inhibition": "-1.1% (inactive)"},
      {"smiles": "CCOC(=O)C1=C(CC)Nc2ccccc2N=C1N", "inhibition": "5.45% (inactive)"},
      {"smiles": "O=C(N/N=C\\c1ccc(-c2ccc(Cl)c(Cl)c2)o1)C(=O)N1CCCC1", "inhibition": "-2.85% (inactive)"},
      {"smiles": "CCCC1CCC(=NNC(=S)NCCc2ccccc2)CC1", "note": "(centres undefined)", "inhibition": "-4.85% (inactive)"},
      {"smiles": "COc1ccc(C(=O)n2nc(-c3ccc(Cl)cc3)nc2N)cc1OC", "inhibition": "13.1% (inactive)"},
      {"smiles": "COc1cc(C2CC(=O)N3CN(Cc4ccccc4)CSC3=C2C#N)ccc1OCc1ccccc1", "note": "(centres undefined)", "inhibition": "33.1% (active)"},
      {"smiles": "N=c1c2c3c(sc2ncn1N)CCCC3", "inhibition": "9.19% (inactive)"},
      {"smiles": "Cc1ccc(NC(=O)C2CC2)cc1S(=O)(=O)N1CCOCC1", "inhibition": "1.59% (inactive)"},
      {"smiles": "Cn1c(NC(=O)c2ccccc2)nc2ccccc21", "inhibition": "9.99% (inactive)"},
      {"smiles": "O=C(CN1CCN(C(=S)NC2CCCC2)CC1)Nc1ccc(Oc2ccccc2)cc1", "inhibition": "-5.51% (inactive)"},
      {"smiles": "Cc1cc2c(cc1C)N(C(=O)CN1C(=O)c3ccccc3C1=O)C(C)(C)c1ssc(=S)c1-2", "inhibition": "-10.7% (inactive)"},
      {"smiles": "CSCCC(NC(=O)c1ccco1)C(=O)NCCc1ccc(F)cc1", "note": "(centres undefined)", "inhibition": "-4.83% (inactive)"},
      {"smiles": "O=C(NCc1ccccc1)C1=C[C@@H](c2ccc(C(F)(F)F)cc2)C[C@@H](OCc2ccc(CO)cc2)O1", "inhibition": "21.1% (inactive)"},
      {"smiles": "COc1cccc(NC(=O)C2c3cc(OC)c(OC)cc3C(=O)N(C)C2c2cccnc2)c1", "note": "(centres undefined)", "inhibition": "35.6% (active)"},
      {"smiles": "O=C(Nc1cc(S(=O)(=O)Nc2ccc(Cl)cc2)ccc1O)c1ccc(F)cc1F", "inhibition": "8.91% (inactive)"},
      {"smiles": "S=c1[nH]c2ccccc2c2ccccc12", "inhibition": "2.2% (inactive)"},
      {"smiles": "O=C(CCNC(=O)c1ccccc1)NN=Cc1ccc(Br)o1", "inhibition": "4.25% (inactive)"},
      {"smiles": "S=c1[nH]nc2c3c4c(sc3ncn12)CCCC4", "inhibition": "42.4% (active)"},
      {"smiles": "O=C(Nc1nnc(-c2ccccc2)o1)c1cccc(S(=O)(=O)N2CCOCC2)c1", "inhibition": "-1.1% (inactive)"},
      {"smiles": "CC1Sc2ccc(C(=O)NCc3ccccc3Cl)cc2NC1=O", "note": "(centres undefined)", "inhibition": "3.12% (inactive)"},
      {"smiles": "Cc1ccc2nc(-c3ccc(NC(=O)c4cccnc4)cc3)oc2c1", "inhibition": "-0.79% (inactive)"},
      {"smiles": "COc1cc(OC)cc(-c2cc3ccc(F)cc3cn2)c1", "inhibition": "5.76% (inactive)"},
      {"smiles": "Fc1ccc2cnc(-c3ccccc3)cc2c1", "inhibition": "-0.273% (inactive)"},
      {"smiles": "CCNC(=S)N(CCN(CC)CC)Cc1cc2cc3c(cc2[nH]c1=O)OCCO3", "inhibition": "-18.5% (inactive)"},
      {"smiles": "COc1cc(NC(=O)CN2C(=O)NC(C)(c3ccc(OC(F)F)cc3)C2=O)cc(OC)c1OC", "note": "(centres undefined)", "inhibition": "5.68% (inactive)"},
      {"smiles": "CCOC(=O)C1(Cc2cccc(OC)c2)CCN(Cc2csc(C(C)=O)c2)CC1", "inhibition": "0.985% (inactive)"},
      {"smiles": "COC(=O)c1nc(NC(=O)c2ccccc2)n[nH]1", "inhibition": "58.7% (active)"},
      {"smiles": "COc1ccc(OCC(=O)Nc2ccc(N3CCC(C)CC3)cc2)cc1", "inhibition": "5.48% (inactive)"},
      {"smiles": "Cc1ccc(NC(=O)Cc2nc(COC(=O)C(C)NS(=O)(=O)c3ccc(C)cc3)cs2)cc1", "note": "(centres undefined)", "inhibition": "1.23% (inactive)"},
      {"smiles": "CC(OC(=O)c1cc2ccccc2[nH]1)C(=O)N(C)c1ccccc1", "note": "(centres undefined)", "inhibition": "-8.32% (inactive)"},
      {"smiles": "O=C(OCC(=O)N1CCCCCC1)c1ccc(Br)c(S(=O)(=O)N2CCOCC2)c1", "inhibition": "-0.213% (inactive)"},
      {"smiles": "C=CCC[C@H](Cc1ccc(F)cc1)C(=O)OC[C@H](C)NC(=O)[C@H](CC=C)CC(=O)N(CCO)Cc1ccccc1", "inhibition": "30.2% (active)"},
      {"smiles": "O=C(Cn1c(N2CCN(C/C=C/c3ccccc3)CC2)nc2ccccc21)c1ccccc1", "inhibition": "11.7% (inactive)"},
      {"smiles": "Cc1ccsc1C(=O)NNC(=O)COc1ccc(Br)cc1", "inhibition": "-2.82% (inactive)"},
      {"smiles": "Nc1ccc(N=Nc2ccccc2Cl)c(N)n1", "inhibition": "14.3% (inactive)"},
      {"smiles": "C=CC[C@H](CC(=O)NCCO)C(=O)N[C@@H](COC(=O)[C@@H](CC=C)Cc1ccc(F)cc1)Cc1c[nH]c2ccccc12", "inhibition": "9.77% (inactive)"}
    ]}
  ]
}
